# Myeloid diff MLP – myeloid differentiation induction; ER-HoxA9 myeloid progenitors, lysozyme-GFP differentiation, flow cytometry; calls only at 10 µM; 360,000 compounds, 1% hits; AID 624256;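 active means normalized GFP-positive differentiation at or above the plate's own cutoff, the solvent-only control mean plus 3 SD; inconclusive means no clear call, values can overlap the other calls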;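 further: cells exposed to compound for four days before flow analysis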
# MIN6 prolif-1 – induces beta-cell replication in MIN6 cells. 330,000 compounds, 0.29% hits. AID 2380. MIN6 cells proliferation, ATPlite luminescence, 48 h; cells starved in 0.2% serum; 100% = growth in 10% serum. proliferation, % at 10 µM;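 active means compounds whose signal lies at least 3.5 SD above the mean of all wells on their plate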
# ABCB6 inh MLPCN – inhibitors of human ABC transporter ABCB6. 360,000 compounds, 0.19% hits. fluorescence ratio to DMSO, % at 10 µM. K562-ABCB6 porphyrin accumulation, flow cytometry, 1 h; hits give low values. Q9NP58;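 active means fluorescence ratio to DMSO below 75%, the collection mean minus 3 SD; inconclusive means too few cells collected in the well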;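 further: signal is porphyrin accumulated inside mitochondria; lower ratio means ABCB6 inhibition with less porphyrin fluorescence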
# Target sequence (Q9NP58 whole entry, looked up): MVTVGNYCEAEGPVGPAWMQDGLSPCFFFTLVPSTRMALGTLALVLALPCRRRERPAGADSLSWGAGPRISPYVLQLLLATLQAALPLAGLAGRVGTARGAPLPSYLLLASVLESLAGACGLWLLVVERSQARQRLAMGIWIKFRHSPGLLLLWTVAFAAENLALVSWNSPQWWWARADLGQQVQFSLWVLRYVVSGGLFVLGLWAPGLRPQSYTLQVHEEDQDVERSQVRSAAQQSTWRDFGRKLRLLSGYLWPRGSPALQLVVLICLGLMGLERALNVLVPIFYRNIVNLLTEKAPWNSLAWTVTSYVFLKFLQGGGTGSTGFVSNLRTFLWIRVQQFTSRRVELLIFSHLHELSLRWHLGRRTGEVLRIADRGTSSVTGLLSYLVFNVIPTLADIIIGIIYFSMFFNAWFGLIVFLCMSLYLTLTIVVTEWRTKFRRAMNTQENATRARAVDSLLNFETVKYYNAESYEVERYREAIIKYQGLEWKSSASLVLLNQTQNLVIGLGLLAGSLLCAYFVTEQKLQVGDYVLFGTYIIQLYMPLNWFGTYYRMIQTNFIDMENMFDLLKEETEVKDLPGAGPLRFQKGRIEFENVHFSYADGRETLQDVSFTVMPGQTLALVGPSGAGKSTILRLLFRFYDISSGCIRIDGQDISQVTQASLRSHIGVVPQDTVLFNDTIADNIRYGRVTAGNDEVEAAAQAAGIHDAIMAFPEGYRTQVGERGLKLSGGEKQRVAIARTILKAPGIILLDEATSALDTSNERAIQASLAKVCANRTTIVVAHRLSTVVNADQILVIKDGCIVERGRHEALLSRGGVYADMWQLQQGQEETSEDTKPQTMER
# hiPSC survival – increases survival of single human iPS cells; hiPSC single-cell survival, ATPlite luminescence; 100% = ROCK inhibitor wells, 0% = DMSO; survival enhancement, % at 20 µM; 360,000 compounds, 0.044% hits; AID 602274; in the data active means survival enhancement above about 18%;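 further: cells exposed to compounds for 16 hours before the ATP read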
# H9c2 protect – modulators protecting cardiomyocytes from myocardial damage. 360,000 compounds, 0.63% hits. H9c2 cardiomyocytes, H2O2 injury protection, ATPLite, 2 h. AID 588492. protection from H2O2 cell death, % at 20 µM;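 active means compounds giving at least 50% protection of heart cells from peroxide-induced death in the single-dose screen, raw or plate-pattern-corrected value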
# MIN6 prolif-2 – confirmation of inducers of beta-cell replication in MIN6 cells | shares compounds with MIN6 prolif-1 | 920 tested, under 10 active | MIN6 beta-cell proliferation, ATPlite luminescence, 48 h; cells kept in 0.2% serum; scaled between 0.2% and 10% serum | AID 463095 | proliferation increase, % at 50 µM;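 active means proliferation increase above 40% at any of the four tested concentrations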
# Numbers stand for hits; – = inactive; ? = inconclusive; · = no result shown. Hits are enriched below; roughly 2.2% of the tested compounds scored in any of these assays.
SMILES,Myeloid diff MLP,MIN6 prolif-1,ABCB6 inh MLPCN,hiPSC survival,H9c2 protect,MIN6 prolif-2
O=C(NC1CCCCC1)C1CCC(=O)N(C2CC2)C1 (configuration not stated),–,11.4,–,–,–,–
CCN(CC)S(=O)(=O)c1ccc(N2CCOCC2)c(NC(=O)c2c3c(nc4ccccc24)CCC3)c1,–,7.6,–,–,–,–
C=CCn1c(SCC(=O)N2CCOCC2)nc2sc(C)c(C)c2c1=O,–,–,–,–,–,·
CCOC(=O)[C@]12CCCC=C1N(Cc1ccco1)C(=O)[C@H](CC(=O)NCc1cccs1)C2,–,·,–,–,·,·
NS(=O)(=O)c1ccc(CNC(=O)c2cc(=O)[nH]c3ccccc23)cc1,–,6.5,–,–,–,–
Cc1ccc2nc(/C(C#N)=C\c3cc(O)ccc3[N+](=O)[O-])[nH]c2c1,–,–,–,–,–,·
COc1ccc(/C=N/n2cnc3c([nH]c4ccccc43)c2=O)cc1COc1ccccn1,·,8.3,·,·,·,–
O=C(COC(=O)c1ccc2[nH]c3c(c2c1)CCCC3)Nc1ccccc1Cl,–,9.6,–,–,–,–
COc1ccc(OCc2cc(C(=O)N(Cc3nccn3C)C(C)C)no2)c2ccccc12,–,12,–,–,–,–
CCC/C(O)=C1\C(=O)CC(c2ccccc2)CC1=NCCc1c(C)[nH]c2ccc(C)cc12 (configuration not stated),–,–,–,–,–,·
O=C(COC(=O)c1ccc(F)cc1F)NCCNC(=O)COC(=O)c1ccc(F)cc1F,–,–,–,–,–,·
COC(=O)C(C(=O)OC)c1ccccc1NS(=O)(=O)c1ccc(C)cc1,–,·,·,·,·,·
CCn1cc(/C=C/c2cc[n+](C)cc2)c2ccccc21,?,·,–,–,–,·
COc1ccc(CNC(=O)C(c2ccco2)N(Cc2cccs2)C(=O)Cc2cccs2)cc1 (configuration not stated),–,–,–,–,–,·
Cc1ccc2c(n1)sc1c(-c3ccccc3)c(C#N)c(N)nc12,–,5.9,–,–,–,–
COc1ccccc1C(=O)NCC(C)(C)CN=C1NS(=O)(=O)c2ccccc21,–,6.6,–,–,–,–
O=C(O)c1c[nH]c2ccc(F)cc2c1=O,–,6.8,–,–,–,–
O=C(Cn1cc(SCc2ccc(F)cc2)c2ccccc21)N1CCOCC1,–,–,–,–,–,·
CCOC(=O)[C@]12CCCC=C1N(Cc1ccc3c(c1)OCO3)C(=O)[C@H](CC(=O)N1CCSCC1)C2,–,·,–,–,·,·
Cc1ccc(F)cc1NC(=O)Nc1cc(C(C)(C)C)nn1C,–,6.9,–,–,–,–
Nc1c(N2CCN(c3ccccc3)CC2)c2ccccc2oc1=O,–,–,–,–,–,·
CCN1C(=O)C2(C(C#N)=C(N)Oc3n[nH]c(-c4ccc(Cl)cc4)c32)c2ccccc21 (configuration not stated),–,–,–,–,–,·
CCC(=O)Nc1ccc(NC(=S)NC(=O)c2cc3ccccc3o2)cc1,–,0.0,–,–,–,–
COCCOC(=O)c1c(C)oc2ccc(NS(=O)(=O)c3ccccc3)cc12,–,5.0,–,–,–,–
COc1ccc([N+](=O)[O-])cc1NCc1cccnc1,–,11.1,–,–,–,–
SMILES,Myeloid diff MLP,MIN6 prolif-1,ABCB6 inh MLPCN,hiPSC survival,H9c2 protect,MIN6 prolif-2
O=C1Nc2ccccc2/C1=C/c1ccccc1Cl,–,–,–,–,–,·
COc1cccc(C(C(=O)NC(C)(C)C)N(C(=O)CCC(=O)Nc2cc(C)on2)C(C)(C)C)c1OC (configuration not stated),–,5.2,–,–,–,–
CC(=O)Nc1n[nH]c(S(=O)(=O)Cc2ccc(Cl)cc2Cl)n1,–,8.0,–,–,–,–
COC(=O)c1c(-c2cccc3ccccc23)csc1NC(=O)Cc1ccc(OC)c(OC)c1,–,–,–,–,–,·
O=C(NC1CCCCCC1)C1CCN(S(=O)(=O)c2ccc(F)cc2)CC1,–,6.5,–,–,–,–
O/N=C/c1cn(-c2ccccc2)nc1-c1ccc2c(c1)OCCO2,–,7.1,–,–,–,–
COc1ccc(NC(=O)CSc2ccccc2)cc1S(=O)(=O)N1CCCCC1,–,4.7,–,–,–,–
COc1cccc(CN2CC(C(=O)NCCCc3ccncc3)CCC2=O)c1 (configuration not stated),–,–,–,–,–,·
Cc1cc(Cl)c(S(=O)(=O)Nc2ccon2)cc1OCC(=O)NC1CCCCC1,–,–,–,–,–,·
COc1cc(/C=N/NS(=O)(=O)c2ccc3ccccc3c2)ccc1OCCN1CCOCC1,–,0.0,–,–,–,–
N=c1c(S(=O)(=O)c2ccc(Br)cc2)cc2c(=O)n3ccccc3nc2n1C1CCCC1,–,–,–,–,–,·
CCn1c(SCC(=O)N2CCCc3ccccc32)nc2c(c1=O)SC(C)C2 (configuration not stated),–,–,–,–,–,·
COc1cc2c(cc1OC)C(Nn1cnnc1)=NC1(CCCC1)C2,–,5.2,–,–,–,–
Cc1ccc(Nc2ncccc2C(=O)O)cc1C,–,–,–,–,–,·
N#C/C(C(N)=O)=c1/ccc2c(c1)N1C3=C(CCCC3)CC3CCCCC31N=2 (configuration not stated),·,–,·,·,·,·
CCn1cc(/C=N\NC(=O)c2c[nH]c3ccccc23)c(C)n1,–,–,–,–,–,·
Cc1ccc(S(=O)(=O)NC2=NCN(CCOC(=O)c3ccc([N+](=O)[O-])cc3)CN2)cc1,–,8.4,–,–,–,–
Cc1ccccc1NC(=O)CSc1nnc(C)c2ccccc12,–,5.8,–,–,–,–
CCC(=O)Nc1c(OC(=O)CC)ccc2c(C)cc(=O)oc12,–,13,–,–,–,–
Cn1c(O)c(N=NC(=O)CNC(=O)c2ccccc2)c2ccccc21,–,0.0,–,–,–,–
CC(C)CC(NC(=O)C1CCC(C)CC1)C(=O)NCc1ccccn1 (configuration not stated),–,–,–,–,–,·
NC(=O)Nc1ccc(C(=O)OCC(=O)Nc2sccc2C(N)=O)cc1,–,–,–,–,–,·
Cn1c(SCC(=O)c2ccccc2)nnc1C1COc2ccccc2O1 (configuration not stated),–,5.6,–,–,–,–
CC1Oc2ccccc2N(CC(=O)N(Cc2ccccc2)Cc2ccccn2)C1=O (configuration not stated),–,10,–,–,–,–
COC(=O)C1=C(Cn2cnc3ccccc32)NC(=O)NC1c1cc(C)ccc1C (configuration not stated),–,5.4,–,–,–,–
CCN(CC)CC(=O)Nc1ccc(/C(C)=N/NC2=NCCN2)cc1,–,–,–,–,–,·
